In experiment [1] the target is Tyrosine-protein kinase SYK (Homo sapiens) (UniProt P43405). Particulars: at 1 µM.
In experiment [2] the target is T1, Tyrosine-protein kinase Tec (Homo sapiens) (UniProt P42680).
T1 sequence (whole entry): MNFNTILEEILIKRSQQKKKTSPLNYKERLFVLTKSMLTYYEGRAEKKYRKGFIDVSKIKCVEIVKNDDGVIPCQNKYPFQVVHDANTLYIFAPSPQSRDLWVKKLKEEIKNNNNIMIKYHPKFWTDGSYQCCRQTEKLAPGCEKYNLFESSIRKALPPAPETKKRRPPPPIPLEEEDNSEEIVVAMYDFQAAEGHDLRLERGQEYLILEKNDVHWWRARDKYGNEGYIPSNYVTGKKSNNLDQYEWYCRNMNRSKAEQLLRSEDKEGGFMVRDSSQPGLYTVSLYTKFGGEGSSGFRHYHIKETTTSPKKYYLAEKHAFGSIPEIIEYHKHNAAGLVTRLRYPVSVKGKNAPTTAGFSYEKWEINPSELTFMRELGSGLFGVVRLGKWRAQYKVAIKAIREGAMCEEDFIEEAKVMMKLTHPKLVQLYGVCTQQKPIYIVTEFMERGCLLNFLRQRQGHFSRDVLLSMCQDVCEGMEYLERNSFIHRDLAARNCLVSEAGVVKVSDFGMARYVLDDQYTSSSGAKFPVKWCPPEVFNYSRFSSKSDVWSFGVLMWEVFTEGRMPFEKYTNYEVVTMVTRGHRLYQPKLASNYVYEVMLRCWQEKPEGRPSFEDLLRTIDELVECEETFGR
Particulars: at 0.1 µM.

For experiment [3], the target named is T1, Tyrosine-protein kinase Tec (Homo sapiens). To be noted: at 1 µM.
Experiment [4] deals with Angiopoietin-1 receptor (Homo sapiens) (UniProt Q02763). To be noted: at 0.1 µM.
Experiment [5] has the same target. Particulars: at 1 µM.
Experiment [6] has as its target T2, Non-receptor tyrosine-protein kinase TNK1 (Homo sapiens) (UniProt Q13470).
T2 sequence (whole entry): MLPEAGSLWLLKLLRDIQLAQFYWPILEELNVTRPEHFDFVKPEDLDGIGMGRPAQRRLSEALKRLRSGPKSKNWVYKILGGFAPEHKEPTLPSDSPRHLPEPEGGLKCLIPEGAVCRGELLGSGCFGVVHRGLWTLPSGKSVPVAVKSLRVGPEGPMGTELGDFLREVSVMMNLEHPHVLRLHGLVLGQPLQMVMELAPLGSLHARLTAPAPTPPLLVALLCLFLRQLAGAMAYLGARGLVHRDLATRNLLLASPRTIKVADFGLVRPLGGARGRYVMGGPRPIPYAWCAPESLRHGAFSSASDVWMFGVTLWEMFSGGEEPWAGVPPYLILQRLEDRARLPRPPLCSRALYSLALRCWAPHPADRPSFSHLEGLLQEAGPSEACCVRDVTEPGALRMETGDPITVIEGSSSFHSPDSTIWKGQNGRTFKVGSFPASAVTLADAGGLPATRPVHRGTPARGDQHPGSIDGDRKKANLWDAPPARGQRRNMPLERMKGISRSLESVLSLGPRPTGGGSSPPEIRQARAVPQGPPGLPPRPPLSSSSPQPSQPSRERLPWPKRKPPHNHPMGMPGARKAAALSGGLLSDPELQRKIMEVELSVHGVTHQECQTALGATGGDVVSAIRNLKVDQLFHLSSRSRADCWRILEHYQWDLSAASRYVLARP
To be noted: at 0.1 µM.

Experiment [7] concerns the target T2, Non-receptor tyrosine-protein kinase TNK1 (Homo sapiens). To be noted: at 1 µM.
For experiment [8], the target named is Activated CDC42 kinase 1 (Homo sapiens) (UniProt Q07912). To be noted: at 0.1 µM.
For experiment [9] the target is unchanged. To be noted: at 1 µM.
Experiment [10] concerns the target High affinity nerve growth factor receptor (Homo sapiens) (UniProt P04629). Particulars: at 0.1 µM.
Experiment [11] shares this target. To be noted: at 1 µM.
Experiment [12] addresses BDNF/NT-3 growth factors receptor (Homo sapiens) (UniProt Q16620). Particulars: at 0.1 µM.
Experiment [13] shares this target. To be noted: at 1 µM.
In experiment [14] the target is NT-3 growth factor receptor (Homo sapiens) (UniProt Q16288). Particulars: at 0.1 µM.
Experiment [15] shares this target. To be noted: at 1 µM.
Experiment [16] addresses T3, Tyrosine-protein kinase TXK (Homo sapiens) (UniProt P42681).
T3 sequence (whole entry): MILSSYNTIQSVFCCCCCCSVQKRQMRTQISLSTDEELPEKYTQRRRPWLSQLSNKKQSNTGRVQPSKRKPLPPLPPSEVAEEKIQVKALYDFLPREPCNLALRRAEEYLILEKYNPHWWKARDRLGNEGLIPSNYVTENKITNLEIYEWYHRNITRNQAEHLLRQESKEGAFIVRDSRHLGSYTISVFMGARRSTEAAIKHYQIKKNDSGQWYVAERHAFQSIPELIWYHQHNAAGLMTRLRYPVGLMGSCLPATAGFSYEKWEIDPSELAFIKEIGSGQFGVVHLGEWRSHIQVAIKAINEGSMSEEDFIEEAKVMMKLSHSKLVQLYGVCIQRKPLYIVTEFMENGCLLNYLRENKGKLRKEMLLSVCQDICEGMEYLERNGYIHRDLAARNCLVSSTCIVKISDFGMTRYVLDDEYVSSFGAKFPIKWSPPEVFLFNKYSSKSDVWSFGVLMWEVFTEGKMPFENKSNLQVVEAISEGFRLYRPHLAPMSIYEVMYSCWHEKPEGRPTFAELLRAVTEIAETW
To be noted: at 0.1 µM.

Experiment [17] addresses T3, Tyrosine-protein kinase TXK (Homo sapiens). Particulars: at 1 µM.
Experiment [18] addresses Non-receptor tyrosine-protein kinase TYK2 (Homo sapiens) (UniProt P29597). Particulars: at 0.1 µM.
Experiment [19] deals with T4, Dual specificity protein kinase TTK (Homo sapiens) (UniProt P33981).
T4 sequence (whole entry): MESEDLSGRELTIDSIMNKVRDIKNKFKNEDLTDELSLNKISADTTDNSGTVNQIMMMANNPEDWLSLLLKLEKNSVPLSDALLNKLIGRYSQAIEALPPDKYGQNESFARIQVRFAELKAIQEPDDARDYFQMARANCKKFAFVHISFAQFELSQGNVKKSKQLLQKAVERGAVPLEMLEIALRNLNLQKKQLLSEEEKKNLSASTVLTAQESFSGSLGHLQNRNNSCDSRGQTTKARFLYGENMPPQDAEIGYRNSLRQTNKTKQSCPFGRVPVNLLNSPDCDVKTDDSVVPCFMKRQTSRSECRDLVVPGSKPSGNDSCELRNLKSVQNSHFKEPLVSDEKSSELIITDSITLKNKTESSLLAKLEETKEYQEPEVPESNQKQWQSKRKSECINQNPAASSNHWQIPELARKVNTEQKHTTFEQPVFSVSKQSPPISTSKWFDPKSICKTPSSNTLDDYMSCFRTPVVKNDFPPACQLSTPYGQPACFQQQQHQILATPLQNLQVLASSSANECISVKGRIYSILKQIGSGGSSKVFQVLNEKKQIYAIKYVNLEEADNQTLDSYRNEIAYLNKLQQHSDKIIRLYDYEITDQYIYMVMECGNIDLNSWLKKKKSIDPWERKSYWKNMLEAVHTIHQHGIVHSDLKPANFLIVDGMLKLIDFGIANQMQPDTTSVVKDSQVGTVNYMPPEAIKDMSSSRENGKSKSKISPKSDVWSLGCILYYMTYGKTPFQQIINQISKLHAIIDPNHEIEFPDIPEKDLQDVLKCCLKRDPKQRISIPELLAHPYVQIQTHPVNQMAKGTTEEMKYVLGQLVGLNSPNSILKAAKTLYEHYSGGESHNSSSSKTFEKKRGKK
To be noted: at 1 µM.

Experiment [20] addresses T5, Aurora kinase A (Homo sapiens) (UniProt O14965).
T5 sequence (whole entry): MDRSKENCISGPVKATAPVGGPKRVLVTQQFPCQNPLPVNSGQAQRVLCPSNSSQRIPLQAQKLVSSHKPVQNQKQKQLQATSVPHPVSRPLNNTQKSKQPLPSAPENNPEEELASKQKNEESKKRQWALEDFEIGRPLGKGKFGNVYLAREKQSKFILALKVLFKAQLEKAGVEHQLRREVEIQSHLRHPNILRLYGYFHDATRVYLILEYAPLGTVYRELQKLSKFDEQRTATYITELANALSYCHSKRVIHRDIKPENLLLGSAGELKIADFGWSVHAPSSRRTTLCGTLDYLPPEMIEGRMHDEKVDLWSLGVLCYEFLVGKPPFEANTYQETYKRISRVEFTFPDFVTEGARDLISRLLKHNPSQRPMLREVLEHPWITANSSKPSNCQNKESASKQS
Particulars: at 0.1 µM.

Chain of NT-3 growth factor receptor (Homo sapiens) (Q16288 32-839 limits assumed): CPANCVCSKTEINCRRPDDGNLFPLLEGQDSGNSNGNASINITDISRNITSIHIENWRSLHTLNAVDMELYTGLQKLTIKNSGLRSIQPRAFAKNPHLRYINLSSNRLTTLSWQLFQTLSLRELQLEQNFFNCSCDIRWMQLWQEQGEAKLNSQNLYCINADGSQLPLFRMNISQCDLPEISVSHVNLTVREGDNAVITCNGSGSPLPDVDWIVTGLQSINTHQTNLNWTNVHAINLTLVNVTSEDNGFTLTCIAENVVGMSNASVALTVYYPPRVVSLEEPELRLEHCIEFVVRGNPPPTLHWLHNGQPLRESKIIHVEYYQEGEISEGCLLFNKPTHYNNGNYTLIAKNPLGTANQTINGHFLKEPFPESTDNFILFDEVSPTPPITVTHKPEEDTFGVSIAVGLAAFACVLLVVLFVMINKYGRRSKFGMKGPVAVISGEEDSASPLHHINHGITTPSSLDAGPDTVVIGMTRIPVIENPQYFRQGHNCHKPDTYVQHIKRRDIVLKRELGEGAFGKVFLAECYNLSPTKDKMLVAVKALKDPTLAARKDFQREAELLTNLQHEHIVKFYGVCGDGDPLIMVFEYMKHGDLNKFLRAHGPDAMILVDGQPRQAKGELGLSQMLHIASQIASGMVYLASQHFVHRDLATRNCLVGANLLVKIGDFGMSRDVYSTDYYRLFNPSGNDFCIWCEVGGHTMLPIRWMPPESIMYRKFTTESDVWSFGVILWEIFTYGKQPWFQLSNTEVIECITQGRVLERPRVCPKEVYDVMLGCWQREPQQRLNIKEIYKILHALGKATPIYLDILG
Chain of Activated CDC42 kinase 1 (Homo sapiens) (Q07912 whole entry, looked up): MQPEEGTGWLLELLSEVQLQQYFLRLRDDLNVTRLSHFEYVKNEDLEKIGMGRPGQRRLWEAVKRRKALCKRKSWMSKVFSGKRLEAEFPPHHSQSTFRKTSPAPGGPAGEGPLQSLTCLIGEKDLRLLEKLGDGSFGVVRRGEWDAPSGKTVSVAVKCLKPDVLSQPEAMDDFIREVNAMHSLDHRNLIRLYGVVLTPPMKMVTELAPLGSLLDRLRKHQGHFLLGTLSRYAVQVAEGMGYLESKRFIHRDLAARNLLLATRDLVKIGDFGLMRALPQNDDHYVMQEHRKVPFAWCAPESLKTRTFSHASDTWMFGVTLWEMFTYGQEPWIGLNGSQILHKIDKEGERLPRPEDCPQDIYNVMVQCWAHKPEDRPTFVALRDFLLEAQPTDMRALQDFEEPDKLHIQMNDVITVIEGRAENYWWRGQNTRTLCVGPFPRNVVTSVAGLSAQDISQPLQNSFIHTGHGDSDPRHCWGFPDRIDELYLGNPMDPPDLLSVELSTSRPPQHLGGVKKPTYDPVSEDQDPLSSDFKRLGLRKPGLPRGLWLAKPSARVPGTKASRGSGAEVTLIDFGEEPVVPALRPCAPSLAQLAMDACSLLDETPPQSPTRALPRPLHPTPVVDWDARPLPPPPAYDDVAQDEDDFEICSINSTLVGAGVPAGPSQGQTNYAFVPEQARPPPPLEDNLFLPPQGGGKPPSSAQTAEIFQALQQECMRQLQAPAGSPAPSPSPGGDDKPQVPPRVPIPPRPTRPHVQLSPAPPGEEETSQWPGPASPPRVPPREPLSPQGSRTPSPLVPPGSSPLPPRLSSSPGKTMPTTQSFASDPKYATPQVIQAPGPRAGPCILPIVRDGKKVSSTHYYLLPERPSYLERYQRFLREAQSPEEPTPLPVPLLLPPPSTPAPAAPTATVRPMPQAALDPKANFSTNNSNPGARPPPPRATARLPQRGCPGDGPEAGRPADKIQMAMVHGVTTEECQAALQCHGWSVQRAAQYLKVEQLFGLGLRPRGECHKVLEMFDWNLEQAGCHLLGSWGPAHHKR
Chain of Angiopoietin-1 receptor (Homo sapiens) (Q02763 whole entry): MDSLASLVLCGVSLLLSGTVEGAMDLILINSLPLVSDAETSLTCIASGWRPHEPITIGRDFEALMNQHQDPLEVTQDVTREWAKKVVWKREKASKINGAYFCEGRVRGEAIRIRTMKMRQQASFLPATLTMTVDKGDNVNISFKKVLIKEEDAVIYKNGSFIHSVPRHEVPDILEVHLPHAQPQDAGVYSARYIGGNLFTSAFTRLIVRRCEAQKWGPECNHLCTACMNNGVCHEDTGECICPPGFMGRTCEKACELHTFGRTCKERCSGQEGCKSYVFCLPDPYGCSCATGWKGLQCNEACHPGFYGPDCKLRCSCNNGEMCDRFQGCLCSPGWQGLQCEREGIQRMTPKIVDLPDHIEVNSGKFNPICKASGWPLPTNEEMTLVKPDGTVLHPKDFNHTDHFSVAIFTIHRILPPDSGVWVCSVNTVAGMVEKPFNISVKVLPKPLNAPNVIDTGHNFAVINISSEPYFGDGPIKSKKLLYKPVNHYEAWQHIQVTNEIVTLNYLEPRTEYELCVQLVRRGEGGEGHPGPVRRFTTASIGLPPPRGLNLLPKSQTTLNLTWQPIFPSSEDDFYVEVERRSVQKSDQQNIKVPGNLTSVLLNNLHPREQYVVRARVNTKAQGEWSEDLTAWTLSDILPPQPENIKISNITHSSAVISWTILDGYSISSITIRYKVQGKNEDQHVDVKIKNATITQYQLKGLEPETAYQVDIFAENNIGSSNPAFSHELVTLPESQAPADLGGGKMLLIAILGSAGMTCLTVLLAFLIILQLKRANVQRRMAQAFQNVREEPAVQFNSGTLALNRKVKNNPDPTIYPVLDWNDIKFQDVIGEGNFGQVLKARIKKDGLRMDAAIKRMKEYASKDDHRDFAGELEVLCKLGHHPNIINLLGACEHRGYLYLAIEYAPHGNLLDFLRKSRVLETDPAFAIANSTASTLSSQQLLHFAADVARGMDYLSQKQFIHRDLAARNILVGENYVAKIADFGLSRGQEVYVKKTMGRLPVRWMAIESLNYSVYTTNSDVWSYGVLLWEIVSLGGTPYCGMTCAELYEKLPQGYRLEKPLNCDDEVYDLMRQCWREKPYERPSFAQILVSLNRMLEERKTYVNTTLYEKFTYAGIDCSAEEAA
Chain of BDNF/NT-3 growth factors receptor (Homo sapiens) (Q16620 32-822 limits assumed): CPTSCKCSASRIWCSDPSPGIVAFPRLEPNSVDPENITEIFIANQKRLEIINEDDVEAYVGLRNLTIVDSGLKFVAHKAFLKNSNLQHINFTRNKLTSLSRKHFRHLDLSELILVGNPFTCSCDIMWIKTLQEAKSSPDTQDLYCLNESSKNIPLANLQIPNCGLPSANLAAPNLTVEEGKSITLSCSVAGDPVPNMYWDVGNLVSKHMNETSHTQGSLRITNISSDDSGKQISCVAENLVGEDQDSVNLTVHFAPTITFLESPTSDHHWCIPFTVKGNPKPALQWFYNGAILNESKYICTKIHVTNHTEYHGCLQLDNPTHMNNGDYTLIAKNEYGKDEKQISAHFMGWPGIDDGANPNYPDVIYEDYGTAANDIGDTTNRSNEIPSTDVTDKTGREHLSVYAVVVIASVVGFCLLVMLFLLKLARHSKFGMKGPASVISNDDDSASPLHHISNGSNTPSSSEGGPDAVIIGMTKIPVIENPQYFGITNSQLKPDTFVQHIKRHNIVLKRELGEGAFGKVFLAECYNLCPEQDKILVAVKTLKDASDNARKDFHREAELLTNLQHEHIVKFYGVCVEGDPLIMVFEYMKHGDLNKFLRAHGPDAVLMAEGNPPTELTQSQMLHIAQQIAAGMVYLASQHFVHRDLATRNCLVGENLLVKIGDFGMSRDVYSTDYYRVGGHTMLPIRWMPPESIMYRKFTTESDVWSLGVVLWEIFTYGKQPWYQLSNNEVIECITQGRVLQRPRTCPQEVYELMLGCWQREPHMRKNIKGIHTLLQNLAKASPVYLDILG
Chain of Non-receptor tyrosine-protein kinase TYK2 (Homo sapiens) (P29597 whole entry): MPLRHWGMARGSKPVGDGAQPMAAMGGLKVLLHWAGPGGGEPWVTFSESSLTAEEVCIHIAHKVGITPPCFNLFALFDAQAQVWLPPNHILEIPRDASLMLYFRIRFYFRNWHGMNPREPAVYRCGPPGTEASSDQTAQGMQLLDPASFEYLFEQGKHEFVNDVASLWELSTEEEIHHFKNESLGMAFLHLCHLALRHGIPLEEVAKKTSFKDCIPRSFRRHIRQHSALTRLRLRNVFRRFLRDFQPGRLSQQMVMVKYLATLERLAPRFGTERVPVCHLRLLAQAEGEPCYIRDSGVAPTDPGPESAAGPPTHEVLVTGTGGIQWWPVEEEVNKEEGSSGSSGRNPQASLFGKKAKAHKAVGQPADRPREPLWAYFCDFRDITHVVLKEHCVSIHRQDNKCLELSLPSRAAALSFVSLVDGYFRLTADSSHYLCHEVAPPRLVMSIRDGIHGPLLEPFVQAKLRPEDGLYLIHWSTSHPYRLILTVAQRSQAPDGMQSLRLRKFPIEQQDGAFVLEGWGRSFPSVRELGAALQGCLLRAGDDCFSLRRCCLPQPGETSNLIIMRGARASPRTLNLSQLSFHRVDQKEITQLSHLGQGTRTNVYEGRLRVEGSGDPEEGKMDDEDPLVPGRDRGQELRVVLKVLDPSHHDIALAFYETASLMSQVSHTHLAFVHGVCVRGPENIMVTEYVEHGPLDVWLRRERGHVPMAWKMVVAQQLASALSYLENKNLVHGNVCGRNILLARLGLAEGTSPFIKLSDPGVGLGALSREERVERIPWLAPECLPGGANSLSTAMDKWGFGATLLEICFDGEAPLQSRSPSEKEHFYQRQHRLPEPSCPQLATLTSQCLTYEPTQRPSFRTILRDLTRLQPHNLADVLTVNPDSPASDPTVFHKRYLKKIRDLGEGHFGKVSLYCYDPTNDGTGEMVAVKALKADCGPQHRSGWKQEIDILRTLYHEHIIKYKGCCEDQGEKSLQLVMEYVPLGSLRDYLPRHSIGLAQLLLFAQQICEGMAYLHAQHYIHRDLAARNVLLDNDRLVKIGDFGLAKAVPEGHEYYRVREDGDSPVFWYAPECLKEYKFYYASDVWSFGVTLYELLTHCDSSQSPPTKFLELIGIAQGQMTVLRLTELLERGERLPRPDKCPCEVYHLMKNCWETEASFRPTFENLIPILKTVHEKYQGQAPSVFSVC

By inhibition is commonly meant the drop in the measured response relative to a control, in per cent. For the compound `COc1cc2c(cc1Nc1nc(N3CCc4ccccc43)c3cc[nH]c3n1)N(C(=O)CN(C)C)CC2`, the inhibition in [1] was -0.01%; in experiment [2], 2.67%; in [3], 7.6%; in experiment [4] it was -0.77%; in [5], 1.37%; in [6], 1.17%. For the same compound, the inhibition was 12% in experiment [7]; 0.63% in experiment [8]; 1.93% in experiment [9]; 0.79% in experiment [10]; 3.52% in experiment [11]; -0.87% in experiment [12]. Further, the inhibition is 2.75% in experiment [13]; -1.19% in experiment [14]; 5.17% in experiment [15]; 4.42% in experiment [16]; 7.54% in experiment [17]; -1.57% in experiment [18]. Besides, the inhibition in experiment [19] turned out to be 25.1%; in experiment [20], 1.58%.

Turning to `CNC(=O)c1cncc(/C=C/c2c(Cl)cccc2Cl)c1`, the inhibition in experiment [1] stood at 1%; in experiment [2], 5.68%; in experiment [3], 23.4%; in experiment [4], 5.91%; in experiment [5] it was 3.57%; in experiment [6], 8.81%. Besides, the inhibition amounted to 38.8% in experiment [7]; 0.26% in experiment [8]; 11% in experiment [9]; 2.22% in experiment [10]; 6.89% in experiment [11]; 2.99% in experiment [12]. Moreover, the inhibition is 4.39% in experiment [13]; 2.24% in experiment [14]; 2.7% in [15]; 5.28% in [16]; 22.7% in experiment [17]; -2.78% in [18]. Also, the results for the inhibition in [19] and in [20] were 18.3% and 0.59%, respectively.

On to `COc1cc2ncn(-c3cc(O[C@H](C)c4ccccc4Cl)c(C(N)=O)s3)c2cc1OC`, for which the inhibition in experiment [1] was -0.3%; in experiment [2], 5.59%; in experiment [3], 19.3%; in experiment [4], 12.7%; in experiment [5], 41.7%; in experiment [6], 17.7%. Further, the inhibition is 70.8% in experiment [7]; 6.31% in experiment [8]; 28.2% in [9]; 1.31% in experiment [10]; 12.4% in experiment [11]; 8.25% in [12]. For the same compound, the inhibition in [13] was 43.3%; in experiment [14] it was 16.1%; in experiment [15], 62.6%; in [16], 5.04%; in experiment [17], 15.8%; in [18] it was -0.55%. The figures for the inhibition in experiment [19] and in [20] were 13.2% and 2.7%, respectively.

On to `CCn1c(-c2nonc2N)nc2c(C#CC(C)(C)O)nc(OC[C@@H](N)c3ccccc3)cc21`, for which the inhibition is 1.52% in experiment [1]; 1.68% in experiment [2]; 6.92% in [3]; 1.25% in experiment [4]; 10.4% in [5]; -2.6% in [6]. Besides, the inhibition was 2.87% in [7]; 0.28% in [8]; 5.21% in experiment [9]; -0.3% in experiment [10]; 1.12% in experiment [11]; -1.96% in [12]. In addition, the inhibition in experiment [13] is 0.07%; in experiment [14], -1.23%; in [15], 3.35%; in experiment [16], 6.5%; in experiment [17] it was 5.38%; in experiment [18], 2.72%. Also, the inhibition in experiment [19] was found to be 1.66%; in [20] it was 1.81%.

For `c1cnn2ncc(-c3ccnc(Nc4ccc5c(c4)OCCO5)n3)c2c1`, the inhibition came to 13.2% in experiment [1]; 6.85% in experiment [2]; 19.8% in experiment [3]; 3.72% in [4]; 20.5% in experiment [5]; 18.1% in experiment [6]. Besides, the inhibition was 64.5% in experiment [7]; 3.29% in experiment [8]; 21.7% in [9]; 5.45% in [10]; 9.5% in experiment [11]; 5.33% in experiment [12]. For the same compound, the inhibition in experiment [13] is 18.1%; in experiment [14], 5.54%; in experiment [15], 21.3%; in experiment [16], 4.21%; in experiment [17], 17.6%; in [18], -1.73%. Also, the inhibition in experiment [19] was determined as 35%; in experiment [20], 9.49%.

`COc1cc2ncn(-c3cc(OCc4ccccc4C(F)(F)F)c(C(N)=O)s3)c2cc1OC`: the inhibition was -7.75% in [1]; -1.86% in experiment [2]; 7.03% in experiment [3]; 6.11% in [4]; 20.9% in experiment [5]; 12.5% in experiment [6]. For the same compound, the inhibition amounted to 59.1% in [7]; 0.63% in [8]; 6.53% in experiment [9]; 2.57% in experiment [10]; 5.01% in experiment [11]; 6.06% in [12]. Besides, the inhibition in [13] is 10.2%; in experiment [14], 5.07%; in experiment [15], 10.4%; in experiment [16], -5.47%; in experiment [17] it was 2.84%; in experiment [18], -1.61%. The inhibition came out at 10.1% in experiment [19] and 1.39% in experiment [20].

For the origin of these results see ChEMBL document CHEMBL1961873, “Compounds: GSK PKIS; Assays: Nanosyn kinase panel” (2012).
